PubChem BioAssay (Tox21)
Results filed as inconclusive are left out. Entries that show only a call come without a potency. The source made the active and inactive calls. Calls come from the whole dose curve.

Assay: qHTS assay to identify small molecule agonists of the AP-1 signaling pathway - cell viability counter screen (AID 1159525); note: nearly all actives have a fitted effect of over 55% in size
Settings: ME-180 (cervical carcinoma) AP-1-bla cells viability, ATP luminescence, 5 h; series mostly up to 76.8 µM; viability change, negative = cytotoxic: at the top concentration
Description: National Center for Advancing Translational Sciences [NCATS]
NIH Chemical Genomics Center [NCGC]
U.S. Environmental Protection Agency [EPA]
National Institutes of Environmental Health Sciences [NIEHS]
National Toxicology Program [NTP]
U.S. Food and Drug Administration [FDA]
Activator protein-1 (AP-1), a transcription factor, plays an important role in tumor genesis by regulating genes involved in cell proliferation, differentiation, apoptosis, and angiogenesis. AP-1 activity is induced by a complex network of signaling pathways that involves extracellular signals, such as growth factors. The AP-1 protein complex formed from c-Fos and c-Jun binding to the AP-1 response element results in transcriptional activation of genes containing such elements within their promoter.
Low molecular weight molecules have been discovered and developed to modulate various components of these signaling pathways, for example, MAP kinase inhibitors. However, many points of pathway modulation remain untested due to the lack of chemical probes making this signaling locus of general interest.
Using a beta-lactamase reporter-gene under control of the AP-1 response element, a cell-based assay [CellSensor(TM) AP-1-bla ME-180 developed by Invitrogen Corp.] was used to measure EGF-induced signaling. The Tox21 10K library compounds were measured for their ability to positively modulate the action of EC50 EGF on reporter gene activity. Compounds were screened in a 15-pt titration series in 1536-well format. The cytotoxicity of the Tox21 compound library against this cell line was tested in parallel by measuring the intra cellular ATP content in the same wells.
Tox21 Assay Protocol Summary:
2500 cells/5uL in Opti-MEM medium containing 0.5% dialyzed FBS, 0.1 mM NEAA, 1 mM sodium pyruvate and 10 mM HEPES was dispensed into 1536-well black wall/clear bottom plates using a Multidrop dispenser and cells were cultured at 37 degrees Celsius overnight. Next day 23 nL of compounds dissolved in DMSO, positive controls or DMSO were delivered to each well using a pin tool. The plates were incubated at 37 degrees Celsius for 5 hours. 1 uL of LiveBLAzerTM B/G FRET substrate (Solution A+B+C+D) was added to each well using a Flying Reagent Dispenser. After incubated at room temperature for 2.5 hours the plates were measured on an EnVision plate reader at Excitation 405nm, Emission1=460nm and Emission 2=530nm. The %Activity was determined from the ratio of 460nm/530nm.
After the plates were read for Beta-Lactamase assay on Envision; 3 ul Cell Titer Glo (Promega) was added to measure the cytotoxicity and the plates were then incubated at RT in dark for 30 min. The luminescence was read on ViewLux (Perkin Elmer, Shelton, CT) using 6 sec exposure. ViewLux data was expressed as relative luminescence units.
For primary data analysis, raw plate reads for each titration point were first normalized relative to […] EGF control (100%) and DMSO only wells (basal, 0%).
For primary data analysis for viability assay, raw plate reads for each titration point were first normalized Tetra n-octyl ammonium bromide control (-100%) and DMSO (control, 100%).
With `C=CN1CCCC1=O` the Potency was “inactive”. With `Brc1nc2ccccc2s1` the Potency was “inactive”. With `CCOC(=O)C(C)Oc1ccc(Oc2cnc3cc(Cl)ccc3n2)cc1` (stereo not given) the Potency was “inactive”. With `O=S1(=O)CCCO1` the Potency was “inactive”. In the case of `C/C=C/C(=O)N(CC)c1ccccc1C`, the Potency is reported as “inactive”. In the case of `CC(=O)[C@@]1(O)CC[C@H]2[C@@H]3C[C@H](C)C4=CC(=O)C=C[C@]4(C)[C@@]3(F)[C@@H](O)C[C@@]21C`, the Potency is reported as “inactive”. For `Clc1ccc(Sc2cc(Cl)c(Cl)cc2Cl)cc1`, the Potency was “inactive”. For `CC(=O)O[C@]1(C(C)=O)CC[C@H]2[C@@H]3C=C(Cl)C4=CC(=O)CC[C@]4(C)[C@H]3CC[C@@]21C`, the Potency was “inactive”. With `CC(C)=CCO` the Potency was “inactive”. For `CCCCCCC(C)O` (stereo not given), the Potency was “inactive”. With `CC(=O)OC(C)C` the Potency was “inactive”. In the case of `COc1ccc2nc(N)sc2c1`, the Potency is reported as “inactive”. For `Cc1ccc2c(c1)C(=O)OC2=O`, the Potency was “inactive”. For `c1ccc2c(c1)ccc1ncccc12`, the Potency was “inactive”. In the case of `C[N+](C)(C)CCO`, the Potency is reported as “inactive”. For `CC(=O)Oc1c(C)c(C)c2c(c1C)CC[C@@](C)(CCC[C@H](C)CCC[C@H](C)CCCC(C)C)O2`, the Potency was “inactive”. With `O=C1CCc2ccccc2O1` the Potency was “inactive”. In the case of `[Na+]`, the Potency is reported as “inactive”. In the case of `Nc1ccc2c(O)cc(S(=O)(=O)O)cc2c1`, the Potency is reported as “inactive”. For `CNC[C@H](O)c1ccc(O)c(O)c1`, the Potency was “inactive”. With `C1CN(SSN2CCOCC2)CCO1` the Potency was “inactive”. With `C[C@]12CC[C@@H]3c4ccc(O)cc4CC[C@H]3[C@@H]1CC[C@H]2O` the Potency was “inactive”. With `CC(C)[C@@H]1CC[C@@H](C)CC1=O` the “viability change, negative = cytotoxic” value was 1.85% (inactive). In the case of `C=C[C@H]1CN2CC[C@H]1C[C@@H]2[C@@H](O)c1ccnc2ccc(OC)cc12`, the Potency is reported as “inactive”. For `Nc1ccc(O)c(N)c1`, the Potency was “inactive”. In the case of `CC1=CC(C)(C)Nc2ccccc21`, the “viability change, negative = cytotoxic” value is reported as 1.86% (inactive). For `CC/C(=C(/CC)c1ccc(O)cc1)c1ccc(O)cc1`, the “viability change, negative = cytotoxic” value was 9.55% [at 35.3 µM] (inactive). With `CN(C)C` the Potency was “inactive”. In the case of `OCCNCCO`, the Potency is reported as “inactive”. For `CCC/C=C/C=O`, the Potency was “inactive”. With `OC[C@H]1O[C@@H]2O[C@H]3[C@H](O)[C@@H](O)[C@@H](O[C@H]4[C@H](O)[C@@H](O)[C@@H](O[C@H]5[C@H](O)[C@@H](O)[C@@H](O[C@H]6[C@H](O)[C@@H](O)[C@@H](O[C@H]7[C@H](O)[C@@H](O)[C@@H](O[C@H]1[C@H](O)[C@H]2O)O[C@@H]7CO)O[C@@H]6CO)O[C@@H]5CO)O[C@@H]4CO)O[C@@H]3CO` the Potency was “inactive”. For `CCCOCCO`, the Potency was “inactive”. With `O=C(O)c1cc(=O)[nH]c(=O)[nH]1` the Potency was “inactive”. For `C=C[Si](OCCOC)(OCCOC)OCCOC`, the Potency was “inactive”. With `C[C@]12C=CC(=O)C=C1CC[C@H]1[C@@H]3C[C@@H](O)[C@](O)(C(=O)CO)[C@@]3(C)C[C@H](O)[C@@]12F` the Potency was “inactive”. With `CC/C=C\C/C=C\C/C=C\CCCCCCCC(=O)O` the Potency was “inactive”. In the case of `CCCCCCOCCOCCO`, the Potency is reported as “inactive”. In the case of `Cc1ccc(C)c(O)c1`, the Potency is reported as “inactive”. For `CC(C)[N+](C)(CCOC(=O)C1c2ccccc2Oc2ccccc21)C(C)C`, the Potency was “inactive”. In the case of `Cc1ccc(S(=O)(=O)O)cc1C`, the Potency is reported as “inactive”.
